Measurements as given in PubChem BioAssay (NCATS).
Results filed as inconclusive are left out. Where a call stands in place of a potency, no number is given. Activity calls are given as the source filed them. Calls follow the shape of the dose curve; as a rule, active = well fitted activation curve with a large enough effect; inconclusive = small, poorly fitted or top-dose-only effect; inactive = no such curve, though single readings can be large or run the other way.

assay: Validation screen for small molecules that induce genotoxicity in human embryonic kidney (HEK293T) cells expressing luciferase-tagged ELG1 (AID 493106); conditions: luminescence; series mostly up to 46.1 µM
Text: NIH Molecular Libraries Probe Production Network [MLPCN]
NIH Chemical Genomics Center [NCGC]
Assay Provider: Kyungjae Myung, NHGRI, NIH
Keywords: MLPCN, qHTS, NCGC, genotoxicity, cancer
Cancer cells divide rapidly compared to normal cells in the body. During cell division, cancer cells need to duplicate their genome by DNA replication. The failure of genome duplication leads to cancer cells' death. Therefore, inhibitors of DNA replication could specifically kill cancer cells. Based on this concept, many chemotherapeutic agents were developed and have been used to treat cancer patients. However, there are a limited number of agents available in the clinical setting, and some of those that do exist have low efficacy and severe side effects. Therefore, if we can find the compounds that effectively block DNA replication either by directly damaging DNA or by inhibiting other cellular mechanisms, the options for cancer treatment will be broadened. With this in mind, we developed a quantitative high-throughput ELG1-luciferase reporter gene assay. Since the level of human ELG1 protein is enhanced in response to genetic stresses, increases in luciferase activity can be used to identify compounds that cause genetic stress.
For genotoxicity screening, 2,000 cells in 5 uL/well were dispensed into white, solid-bottom 1536-well plates using a solenoid-based dispenser. Following transfer of 23 nL compound or DMSO vehicle by a pin tool, the plates were incubated 16 hr at 37 °C and 5% CO2. 5 ul ONE-Glo (Promega) was then added to each plate and following a 30 min incubation at room temperature, luciferase activity was quantified on a ViewLux CCD-based plate reader.
Potency is read from the fitted curve at half-maximal effect.

Question: For `C#CCN1C(C)=C(C(=O)OC)C(c2cccc([N+](=O)[O-])c2)C(C(=O)OCC)=C1C` (stereo not given), which Potency is on record?
Answer: The Potency was “inactive”.

Question: With `O=C1O/C(=C/Br)CCC1c1cccc2ccccc12` (stereo not given) as the compound, how does the Potency read?
Answer: The Potency was “inactive”.

Question: For `Cc1ccc(C(=O)O[C@H](C(=O)O)[C@@H](OC(=O)c2ccc(C)cc2)C(=O)O)cc1` (tested in a mixture with another compound), which Potency is on record?
Answer: Its Potency is “inactive”.

Question: For `CN(C)c1nc2c(Br)c(Br)c(Br)c(Br)c2[nH]1`, which Potency is on record?
Answer: The Potency was “inactive”.

Question: For `NC(=O)C(=O)O`, which Potency is on record?
Answer: Its Potency is “inactive”.

Question: Which Potency does the source give for `CC(C)NCC(O)COc1cccc2ccccc12` (stereo not given) here?
Answer: Its Potency is “inactive”.

Question: For `CCOC(=O)N1CCN(/[N+]([O-])=N/Oc2ccc([N+](=O)[O-])cc2[N+](=O)[O-])CC1`, which Potency is on record?
Answer: Its Potency is “inactive”.

Question: With `COc1ccc2c(c1)CCC1C2CC[C@@]2(C)C1CC[C@@H]2NCCCCCCN1C(=O)CCC1=O` (stereo not given in full) as the compound, how does the Potency read?
Answer: Its Potency is “inactive”.

Question: For `NC[C@@H]1O[C@H](C23CC4CC(CC(C4)C2)C3)Cc2c1ccc(O)c2O`, which Potency is on record?
Answer: Its Potency is “inactive”.

Question: For `Oc1cc(O)cc(/C=C/c2ccc(O)c(O)c2)c1`, which Potency is on record?
Answer: Its Potency is 3.66 µM (active).

Question: With `NCC1OC(O[C@H]2[C@H](O)[C@@H](OC3C(O)C(N)CC(N)C3OC3OC(CO)C(O)C(O)C3N)O[C@@H]2CO)C(N)C(O)C1O` (stereo not given in full) as the compound, how does the Potency read?
Answer: The Potency was “inactive”.

Question: For `COc1cc(C(O)CO)ccc1OS(=O)(=O)O` (stereo not given), which Potency is on record?
Answer: Its Potency is “inactive”.

Question: With `N#C/C(=C\c1ccc(-c2cc(Cl)ccc2Cl)o1)C(=O)Nc1cccc2ncccc12` as the compound, how does the Potency read?
Answer: Its Potency is “inactive”.

Question: With `CN1CC(=O)N/C1=N/C(=O)Nc1cccc(Cl)c1` as the compound, how does the Potency read?
Answer: The Potency was “inactive”.

Question: For `COc1cc(SC)ccc1C(=O)N1CCC(Cc2ccccc2)CC1`, which Potency is on record?
Answer: Its Potency is “inactive”.

Question: Which Potency does the source give for `CCN(CC)c1ncnc2c1ncn2[C@@H]1O[C@H](COP(=O)(O)OP(=O)(O)C(Br)(Br)P(=O)(O)O)[C@@H](O)[C@H]1O` here?
Answer: The Potency was “inactive”.

Question: For `CC(C)CC(NP(=O)(O)O[C@@H]1O[C@@H](C)[C@H](O)[C@@H](O)[C@H]1O)C(=O)NC(Cc1c[nH]c2ccccc12)C(=O)O` (stereo not given in full), which Potency is on record?
Answer: Its Potency is “inactive”.

Question: With `Cn1ncc(S(=O)(=O)Cc2ccccc2)c(Br)c1=O` as the compound, how does the Potency read?
Answer: Its Potency is “inactive”.

Question: Which Potency does the source give for `Nc1nc(SCc2ccc([N+](=O)[O-])cc2)c2ncn([C@@H]3O[C@H](CO)[C@@H](O)[C@H]3O)c2n1` here?
Answer: Its Potency is “inactive”.

Question: Which Potency does the source give for `O=C(O)c1cc(=O)c2c(Cl)cc(Cl)cc2[nH]1` here?
Answer: The Potency was “inactive”.

Question: Which Potency does the source give for `CCCCCCCCCCCCCCCC(=O)OC(CC(=O)O)C[N+](C)(C)C` (stereo not given) here?
Answer: Its Potency is “inactive”.

Question: Which Potency does the source give for `O=[N+]([O-])c1ccc2c(c1)S(=O)(=O)C=C2` here?
Answer: The Potency was “inactive”.

Question: Which Potency does the source give for `C[N+]1(C)C2CC(OC(=O)[C@H](CO)c3ccccc3)CC1C1OC12` (stereo not given in full) here?
Answer: The Potency was “inactive”.

Question: Which Potency does the source give for `COc1ccc(NC(=O)/C=C/c2ccc(Cl)cc2)cc1` here?
Answer: Its Potency is 2.59 µM (active).

Question: For `Fc1ccc(C(OCCCc2cnc[nH]2)c2ccc(F)cc2)cc1`, which Potency is on record?
Answer: The Potency was “inactive”.

Question: With `O=c1[nH]c2cc([N+](=O)[O-])c([N+](=O)[O-])cc2[nH]c1=O` as the compound, how does the Potency read?
Answer: Its Potency is “inactive”.

Question: With `COc1cccc(OC)c1OCCNCC1COc2ccccc2O1` (stereo not given) as the compound, how does the Potency read?
Answer: Its Potency is “inactive”.

Question: With `O=C1/C(=C/c2ccsc2)CC/C1=C\c1cccs1` as the compound, how does the Potency read?
Answer: The Potency was 23.1 µM (active).

Question: With `CCCCCCCC/C=C\CCCCCCCC(=O)NCCO` as the compound, how does the Potency read?
Answer: Its Potency is “inactive”.

Question: For `OC[C@H]1O[C@@H](n2cnc3c(NC4CCCCC4)ncnc32)[C@H](O)[C@@H]1O`, which Potency is on record?
Answer: The Potency was “inactive”.

Question: Which Potency does the source give for `N#C/C(=C\c1ccc(O)c(O)c1)C(=O)NCc1ccccc1` here?
Answer: Its Potency is “inactive”.

Question: For `CN1CCc2cc(O)c(O)cc2C(c2ccccc2)C1` (stereo not given), which Potency is on record?
Answer: Its Potency is “inactive”.

Question: With `CCCCCCCCCCCCCCCCCCNC(=O)OCC(COP(=O)([O-])OCC[n+]1ccsc1)OC` (stereo not given) as the compound, how does the Potency read?
Answer: The Potency was “inactive”.

Question: With `CN1CCc2cccc3c2C1Cc1ccc(O)c(O)c1-3` (stereo not given) as the compound, how does the Potency read?
Answer: Its Potency is “inactive”.

Question: For `CN(C)c1ccc(/C=C2\C(=O)Nc3ccccc32)cc1`, which Potency is on record?
Answer: Its Potency is 1.83 µM (active).

Question: Which Potency does the source give for `N#C/C(=C\c1ccc(O)c(O)c1)C(=O)c1ccc(O)c(O)c1` here?
Answer: The Potency was “inactive”.

Question: Which Potency does the source give for `CCOC(=O)C1=C(C)NC(C)=C(C(=O)OCC)C1c1c(F)c(F)c(F)c(F)c1F` here?
Answer: The Potency was “inactive”.

Question: Which Potency does the source give for `Clc1ccc(N2CCN(Cc3cc4ccccn4n3)CC2)cc1` here?
Answer: Its Potency is “inactive”.

Question: For `O=C(O)c1cc([N+](=O)[O-])ccc1NCCCc1ccccc1`, which Potency is on record?
Answer: The Potency was “inactive”.

Question: For `CN1C2CCC1CC(OC(=O)C(O)c1ccccc1)C2` (stereo not given), which Potency is on record?
Answer: The Potency was “inactive”.
